Experimental data reported in PubChem BioAssay (NCATS).
Inconclusive results are not listed. Values without a mark were called inactive. The source made the active and inactive calls. The call rests on the fitted dose curve; in most records, active means well fitted inhibition curve with a large enough effect; inconclusive means small, poorly fitted or top-dose-only effect; inactive means flat fitted curve, though single readings scatter.

Experiments:
[1] = Drug repurposing screens with cells derived from glioblastoma tumor samples (AID 1345199); conditions: GBM patient neurospheres viability, ATP luminescence, 48 h; further: nearly all actives have a fitted effect of over 40% in size
Procedure, shortened: (§1)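 Primary testing used CD133+ neurospheres from four GBM patients, seven concentrations, 48 h exposure and ATP-based viability; confirmation added three slower-growing patient lines.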

astro = control astrocytes; experiment: as above; conditions: viability, ATP luminescence, 48 h; series mostly up to 45.9 µM
Procedure, shortened: as §1

[2] = at 20 µM (top of the series), tumour line C
[3] = at 21.2 µM (top of the series), tumour line B
[4] = at 21.2 µM (top of the series), tumour line D
[5] = at 21.3 µM (top of the series), tumour line A
[6] = at 45.9 µM (top of the series), tumour line B
[7] = at 45.9 µM (top of the series), tumour line D
[8] = at 46 µM (top of the series), tumour line A
[9] = at 46.1 µM (top of the series), tumour line C
On the % scale 0 is the no-effect control and ±100 the full control effect; potency means the concentration at half of the fitted maximal effect.

Compound | activity, negative = cell killing [1, 2] [%] | activity, negative = cell killing [1, 3] [%] | activity, negative = cell killing [1, 4] [%] | activity, negative = cell killing [1, 5] [%] | Potency (astro) | activity, negative = cell killing [1, 6] [%] | activity, negative = cell killing [1, 7] [%] | activity, negative = cell killing [1, 8] [%] | activity, negative = cell killing [1, 9] [%] | Potency ([1]; tumour line A)
CCN1C(=O)NC(c2ccccc2)C1=O (stereo not given) | -11.1 | -3.29 | -11.8 | -9.7 | inactive | – | – | – | – | –
CC(=O)N=c1sc(S(N)(=O)=O)nn1C | -7.38 | -5.71 | -24.8 | -18.1 | inactive | – | – | – | – | –
c1ccc(-n2cnnn2)cc1 | – | – | – | – | inactive | -15 | 5.06 | -23.5 | -0.778 | –
O=C1CCC(=O)N1CO | – | – | – | – | inactive | -0.626 | -0.644 | -17 | -0.827 | –
CN1CCC(OC(=O)C(Oc2ccc(Cl)cc2)Oc2ccc(Cl)cc2)CC1 | – | – | – | – | inactive | -23.9 | -4.4 | -21 | -21 | –
CN[C@@H]1[C@@H](O[C@H]2O[C@H](CO)[C@@H](N)[C@H](O)[C@H]2O)O[C@H]2C[C@@H](N)[C@@H](O[C@H]3[C@H](O)[C@@H](O)[C@H](N)C[C@@H]3N)O[C@@H]2[C@@H]1O | -7.39 | 0.663 | 2.67 | -16.4 | inactive | – | – | – | – | –
CN1c2c(nc(N)[nH]c2=O)NCC1CNc1ccc(C(=O)NC(CCC(=O)O)C(=O)O)cc1 (stereo not given) | – | – | – | – | inactive | -12 | -5.57 | -17.5 | -2.53 | –
CCCC(=O)Nc1c(I)cc(I)c(CC(CC)C(=O)O)c1I (stereo not given) | – | – | – | – | inactive | -12.8 | 14.7 | -17.5 | -13.2 | –
CC(C)CCCC(C)NC(C)C (stereo not given) | – | – | – | – | inactive | -14.7 | -20.7 | -22.7 | -7.93 | –
CC1C(=O)CC2C3(C)CCC2(C(C)C(=O)O)C(=O)C13 (stereo not given) | – | – | – | – | inactive | -19.4 | 8.38 | -22.7 | -6.43 | –
CCOC(=S)SSC(=S)OCC | – | – | – | – | inactive | -12.5 | -2.86 | -27.4 | -5.03 | –
CC(=O)Nc1ccc(OC(=O)c2ccccc2O)cc1 | – | – | – | – | inactive | -6.12 | -8.68 | -14.5 | -22.3 | –
COc1cc2c(cc1OC)[C@@H](c1ccccc1)CN(C)CC2 | – | – | – | – | inactive | -22 | -9.13 | – | -17.9 | 20 µM (active)
CS(=O)(=O)OCC(O)C(O)COS(C)(=O)=O (stereo not given) | – | – | – | – | inactive | -10.6 | -10.3 | -29.4 | -1.32 | –
Nc1nc2c(c(=O)[nH]1)N(C=O)C(CNc1ccc(C(=O)N[C@@H](CCC(=O)O)C(=O)O)cc1)CN2 (stereo not given in full) | -2.81 | -5.52 | -5.96 | -10.3 | inactive | – | – | – | – | –
O=C(O)c1ccc(NC(=O)[C@H](Cc2ccc(O)cc2)NC(=O)c2ccccc2)cc1 | – | – | – | – | inactive | -3.63 | -4.5 | -23.1 | -6.93 | –
CC/C(=C(/CC)c1ccc(OP(=O)(O)O)cc1)c1ccc(OP(=O)(O)O)cc1 | – | – | – | – | inactive | -16 | -11.4 | -22.6 | -17.3 | –
CC(/C=C/C=C(\C)C(=O)O[C@@H]1O[C@H](CO[C@@H]2O[C@H](CO)[C@@H](O)[C@H](O)[C@H]2O)[C@@H](O)[C@H](O)[C@H]1O)=C\C=C\C=C(C)\C=C\C=C(/C)C(=O)O[C@@H]1O[C@H](CO[C@@H]2O[C@H](CO)[C@@H](O)[C@H](O)[C@H]2O)[C@@H](O)[C@H](O)[C@H]1O | – | – | – | – | inactive | -13.5 | 5.42 | -21.7 | 10.7 | –
O=C1/C(=C\c2cccs2)CCC/C1=C\c1cccs1 | – | – | – | – | inactive | -19.7 | -28.6 | – | -23.9 | 25.1 µM (active)
S=C=Nc1ccc(N=C=S)cc1 | – | – | – | – | inactive | -4.92 | -5.1 | -24.5 | -6.65 | –
CCCOC(=O)c1ccccc1O | – | – | – | – | inactive | -5.91 | 2.55 | -23.3 | -5.92 | –
